This excerpt belongs to a sample that is enriched for hits.
ST2 inh – inhibitors of human ST2 (IL1RL1) binding to IL-33. AID 1259354. AlphaLISA ST2-Fc/biotin-IL-33 interaction, 1 h. inhibition, % for hits at 17 µM. 78,000 compounds, 2.3% hits; in the data active = inhibition above about 30%
Target sequence (Q01638 whole entry, looked up): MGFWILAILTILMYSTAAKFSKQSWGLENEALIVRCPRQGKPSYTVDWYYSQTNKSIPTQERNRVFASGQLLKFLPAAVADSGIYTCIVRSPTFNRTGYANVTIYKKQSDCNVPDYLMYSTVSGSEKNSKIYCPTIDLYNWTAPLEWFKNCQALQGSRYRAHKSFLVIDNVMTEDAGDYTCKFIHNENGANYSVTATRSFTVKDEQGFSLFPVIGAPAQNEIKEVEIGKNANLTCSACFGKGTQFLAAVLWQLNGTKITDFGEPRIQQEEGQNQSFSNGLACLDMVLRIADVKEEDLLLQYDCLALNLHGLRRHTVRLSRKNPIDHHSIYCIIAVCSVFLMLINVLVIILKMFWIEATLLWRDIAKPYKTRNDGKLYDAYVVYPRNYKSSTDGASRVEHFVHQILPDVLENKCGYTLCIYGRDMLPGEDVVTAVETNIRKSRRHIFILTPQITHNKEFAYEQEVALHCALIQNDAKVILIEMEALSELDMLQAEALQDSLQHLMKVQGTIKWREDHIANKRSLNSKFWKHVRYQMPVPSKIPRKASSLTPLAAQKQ
Hits are given with their value; . = inactive; ! = not confirmed by another sample.

SMILES	ST2 inh
CC1=NN(c2ccccc2)C(=O)/C1=C/c1ccc(O)c(Cl)c1	.
Cc1noc(C)c1CC(=O)N1CCC(CCC(=O)NCc2cccnc2)CC1	.
COc1cccc(OCC(=O)Nc2cc(N3CCCS3(=O)=O)ccc2OC)c1	.
O=C(COc1ccc2ccccc2c1)Nc1nc2ccccc2s1	.
O=C(O)CCCNS(=O)(=O)c1ccc(Br)c(C(=O)O)c1	.
COc1ccc(NS(=O)(=O)c2ccc(NS(=O)(=O)c3ccc(C)cc3)cc2)cc1	.
CN(Cc1ccccc1)C(=O)C[C@@H]1O[C@H](CNC(=O)N2CCOCC2)[C@@H](O)[C@H]1O	.
COc1ccc(Nc2cc(C)nc(Nc3ccc(NC(=O)c4ccccc4OC)cc3)n2)cc1	39%
c1cncc(-c2nnc([C@H]3CCN(CC4CC4)C3)o2)c1	.
Cc1ccc(NC(=O)C(NS(=O)(=O)c2cccs2)C(C)C)cc1F (stereo not drawn)	.
Cc1ccc(-c2cnc3ccccc3n2)cc1[N+](=O)[O-]	.
O=C(O)CCC(=O)Nc1ccc(C(=O)O)cc1	.
O=[N+]([O-])c1ccc(N2CCN(c3ccccc3)CC2)c2ncccc12	32%
Cc1cccn2c(=O)c(C=Nc3cccc(Cl)c3)c(NCc3ccco3)nc12	.
O=C(Nc1ccc(F)cc1F)N1CCN(c2ccccc2F)CC1	.
COc1ccccc1-c1cccc(C(=O)NCCN2CCOC2=O)c1	31.0%
O=C(CSc1nc2c(c(=O)n1-c1ccc(Cl)cc1)SCC2)Nc1cccc(F)c1	.
CCc1nc2cccnc2n1C1CCN(S(=O)(=O)c2ccc(C(C)C)cc2)CC1	.
O=C1c2cccc3cccc(c23)N1S(=O)(=O)c1ccccc1	.
CC(CCn1cccn1)Nc1nncc(-c2ccc3ccccc3c2)n1 (stereo not drawn)	.
C=CC(C)(O)CC/C=C(\C)CCC(O)C(C)(C)O (stereo not drawn)	43.0%
O=C(Nc1ccccc1[N+](=O)[O-])c1cccc(S(=O)(=O)N2CCc3ccccc3C2)c1	40%
CN1CC2(CCCN(Cc3cccc(OCC(=O)O)c3)C2)OC1=O (stereo not drawn)	.
O=C(CCS(=O)(=O)c1ccc(Br)s1)Nc1ccccc1Cl	.
COc1ccc2cc3cc(C(=O)Nc4ccc(OC)c(Cl)c4)oc3nc2c1	31%
SMILES	ST2 inh
c1ccc(C2(c3ccccc3)OC(c3cccnc3)Nc3ccccc32)cc1 (stereo not drawn)	35%
Cc1ccc2ncnc(Nc3ccccc3Cl)c2c1	.
Cc1ccc(C2=N/C(=C\c3cccc([N+](=O)[O-])c3)C(=O)O2)cc1[N+](=O)[O-]	.
CCN(Cc1ccccc1)S(=O)(=O)c1nc(C)c(Cl)c(C)c1C#N	.
Cc1ncc(-c2c(-c3ccccc3)ncn2C)[nH]1	.
O=C(Nc1nc(-c2ccc3c(c2)OCO3)cs1)c1cc(=O)c2ccccc2o1	45%!
Cc1ccc(C(=O)N2CCc3c(c(C(=O)N4CCNC(=O)C4)nn3CCCc3ccccc3)C2)s1	30%
COc1ccccc1C(=O)Nc1c2c(nn1C(C)(C)C)CS(=O)C2 (stereo not drawn)	.
Cc1ccc(CCNC(=O)c2c[nH]c3ccc(S(=O)(=O)Nc4ccccc4F)cc3c2=O)cc1	.
CCc1nc(C)c(C(=O)N2CC(c3ccncc3)C2)o1	.
COC(=O)c1sc2ccccc2c1NC(=O)c1cc(OC)c(OC)c(OC)c1	.
O=C(CN1C(=O)COc2ccc(S(=O)(=O)N3CCCC3)cc21)NCc1ccccc1	.
CCNc1nc2ccccn2c(=O)c1/C=C1\SC(=O)N(CC)C1=O	30.0%
CC(=O)Nc1ccc(/C=C/c2ccccc2)cn1	.
Cc1nsc(NC(=O)N2CCC(O)(c3ccc(F)cc3)CC2)n1	.
Oc1ccccc1/C=C/c1nc(-c2ccccc2O)n(-c2ccccc2)n1	36.0%
Cc1ccc(CCN2CC(C(=O)NC3CCCC(C)C3C)CC2=O)cc1 (stereo not drawn)	.
CCN1C(=Nc2cccnc2)SCC1(O)c1ccccc1 (stereo not drawn)	33.0%
Cc1cccn2c(=O)c(C=NCc3ccccc3)c(NCCO)nc12	.
COc1cc(-n2ncc3ccccc32)ccc1NC(C)=O	.
CC(=O)Oc1ccc([C@H]2C(C#N)=C(N)OC3=C2C(=O)CC(C)(C)C3)cc1	.
CN(C)CCNC(=O)C1CC(=O)N(C2CCCCCC2)C1 (stereo not drawn)	.
Cn1c(=O)c(N)c2c3c(cccc31)C(=O)c1ccccc1-2	31%
Cc1ccc2c(c1[N+](=O)[O-])C(=O)c1ccccc1C2=O	.
COc1ccccc1-n1nc(C(=O)O)c2ccccc2c1=O	.
SMILES	ST2 inh
Nc1nc2ccc(Oc3ccc4nc(N)sc4c3)cc2s1	.
O=[N+]([O-])c1ccc(S(=O)(=O)N2CCN(c3ccccn3)CC2)cc1	.
COc1ccc(-c2ccc(C(C)=O)cc2)cc1	.
O=C(c1cccc(Br)c1)N1CCCCC1	.
Cc1ccc(NC2=C(NCCO)C(=O)c3ccccc3C2=O)cc1	51%
O=C(c1cn(Cc2ccc(Cl)cc2)nn1)N1CCC(Oc2cccnc2)CC1	.
CC(C)c1ccc(Nc2nnc(Cc3ccc(Cl)cc3)c(=O)[nH]2)cc1	.
Cc1ccc(C)c(S(=O)(=O)N2CCN(c3nc(C)cc(Nc4ccccc4)n3)CC2)c1	.
O=C(O)CN1C(=O)c2ccc(Br)cc2C1=O	.
N#CSCCCCOc1ccc(Br)cc1	.
CCOc1ccc(-n2c(-c3ccco3)nc3c(cnn3-c3ccc(F)cc3)c2=O)cc1	33.0%
Cc1ccccc1-c1nc(CN2CCN(C(=O)c3ccc[nH]3)CC2)c(C)o1	.
Cc1ccc(N(C(=O)c2ccccc2C)C2C=CS(=O)(=O)C2)cc1C (stereo not drawn)	.
CCOc1ccc(NC(=O)CC(=O)N2CCCn3cncc3C2)cc1	.
COc1cc(OC)cc(C(=O)Nc2ccc(Nc3nc(C)cc(N(C)C)n3)cc2)c1	.
CCN(CC)C(=NS(=O)(=O)c1ccc(C)cc1)c1ccc(F)cc1	.
O=S(=O)(O)c1ccc(O)c2ncccc12	.
CC1=C(C(=O)OC2CCCCC2)C(c2ccc(C(C)C)cc2)n2ncnc2N1 (stereo not drawn)	.
CC(=O)c1sc(Nc2nc3c(F)cccc3s2)nc1C	.
O=C1Nc2ccccc2C(O)(C(=O)NCc2cccs2)N1c1ccc(Cl)c(Cl)c1 (stereo not drawn)	.
CCN(Cc1noc(C2CCC2)n1)C(=O)c1scc2c1OCCO2	.
O=C(Cc1ccccc1)Nc1cccc(-c2nc3ccccc3s2)c1	.
Cc1ccc2cc(C)c(-c3ccncc3)nc2c1	.
CN(C)c1ccc(NC(=O)CCC(=O)O)cc1	51%
COc1ccc(NC(=O)N[C@H]2C[C@H]3C(=O)N[C@H](Cc4ccccc4)C(=O)N3C2)cc1	.
SMILES	ST2 inh
Cc1ccc(Nc2nc(-c3ccc(O)c(O)c3)cs2)nc1	42.0%
CNC(=O)c1ccc(CNC(=O)c2cccc(-c3ccccc3OC)c2)o1	.
CN(C(=O)Cc1c(C(=O)O)[nH]c2ccc(Cl)cc12)c1cccc(Cl)c1	.
Cn1c(=O)c2c(nc(Oc3ccc4c(c3)OCO4)n2Cc2ccc(Cl)cc2)n(C)c1=O	.
O=[N+]([O-])c1cccc(-c2ncnn2-c2ccc(Br)cc2F)c1	.
O=C(CC[C@@H]1CNC(=O)[C@@H]2C[C@H](NC(=O)c3ccc(F)c(Cl)c3)CN12)NCc1ccccc1	.
